Values joined by “and” are separate entries in the source; they are usually repeats but may differ in a detail not shown here. Equal values may be shown once. About 2,000 (36%) of roughly 5,500 compounds were called active. Not shown: some 18% with an inconclusive outcome. Cut-off read from the data, not from the text of the source: active = normalized growth mostly below about 0.91 (no sharp cut-off); inconclusive = no clear call, values can overlap the other calls; inactive = mostly above about 0.92. The list shows a part of the results.
Assay: chemical genetic growth profiling, strain panel (AID 1159580);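 note: tested at 20 µM; growth read once vehicle control cultures reached saturation at 30 °C; 1 = growth at the plate median or of vehicle wells; lower values mean less growth of the strain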
Settings: S. cerevisiae deletion strains, growth OD

Measured: normalized growth

CN(C)CC/C=C1\c2ccccc2Sc2ccc(Cl)cc21
active: locus YAL013W, strain DEP1, stronger effect = lower value 0.907 | locus YAL021C, strain ccr4, stronger effect = lower value 0.696 | locus YAL026C, strain drs2, stronger effect = lower value 0.0729 | locus YBL061C, strain skt5, stronger effect = lower value 0.863 | locus YBR009C, strain hhf1, stronger effect = lower value 0.859 | locus YBR021W, strain FUR4, stronger effect = lower value 0.605 | locus YBR023C, strain chs3, stronger effect = lower value 0.831 | locus YBR231C, strain swc5, stronger effect = lower value 0.676 | locus YBR279W, strain paf1, stronger effect = lower value 0.904 | locus YCL011C, strain gbp2, stronger effect = lower value 0.897 | locus YCL016C, strain dcc1, stronger effect = lower value 0.894 | locus YDL074C, strain BRE1, stronger effect = lower value 0.775 | locus YDL134C, strain PPH21, stronger effect = lower value 0.882 | locus YDR069C, strain doa4, stronger effect = lower value 0.684 | locus YDR137W, strain rgp1, stronger effect = lower value 1.33 [resistant] | locus YDR195W, strain ref2 1.49 [resistant] | locus YDR388W, stronger effect = lower value 0.819 | locus YER015W, strain faa2, stronger effect = lower value 0.668 | locus YFR010W, strain ubp6, stronger effect = lower value 0.706 | locus YGL173C, strain kem1, stronger effect = lower value 0.844 | locus YGL253W, strain hxk2, stronger effect = lower value 0.845 | locus YGR135W, strain pre9, stronger effect = lower value 0.827 | locus YGR229C, strain SMI1, stronger effect = lower value 0.635 | locus YGR252W, strain gcn5, stronger effect = lower value 0.542 | locus YHR013C, strain ard1, stronger effect = lower value 0.637 | locus YHR027C, strain rpn1, stronger effect = lower value 0.679 | locus YHR142W, strain chs7, stronger effect = lower value 0.76 | locus YIL066C, strain RNR3, stronger effect = lower value 0.854 | locus YJL095W, strain BCK1 (second series), stronger effect = lower value 0.628 | locus YJL164C, strain tpk1, stronger effect = lower value 0.878 | locus YJL166W, strain qcr8, stronger effect = lower value 0.877
inactive: locus YAL030W, strain snc1, stronger effect = lower value 0.985 | locus YBR171W, strain sec66, stronger effect = lower value 0.984 | locus YBR229C, strain ROT2, stronger effect = lower value 1.01 | locus YCL029C, strain bik1, stronger effect = lower value 1.03 | locus YCL061C, strain MRC1, stronger effect = lower value 0.987 | locus YCL069W, strain vba3, stronger effect = lower value 0.962 | locus YCR088W, strain abp1, stronger effect = lower value 0.971 | locus YDL005C, strain med2, stronger effect = lower value 1.01 | locus YDL035C, strain GPR1, stronger effect = lower value 0.901 | locus YDL040C, strain nat1, stronger effect = lower value 1 | locus YDL101C, strain DUN1, stronger effect = lower value 0.99 | locus YDL185W, strain tfp1, stronger effect = lower value 1.02 | locus YDL192W, strain arf1, stronger effect = lower value 1 | locus YDR001C, strain nth1, stronger effect = lower value 0.996 | locus YDR101C, strain arx1, stronger effect = lower value 0.977 | locus YDR150W, strain NUM1, stronger effect = lower value 1.02 | locus YDR159W, strain sac3, stronger effect = lower value 0.996 | locus YDR162C, strain NBP2, stronger effect = lower value 0.895 | locus YDR297W, strain sur2, stronger effect = lower value 0.975 | locus YDR318W, strain mcm21, stronger effect = lower value 0.982 | locus YDR334W, strain swr1, stronger effect = lower value 0.974 | locus YDR335W, strain msn5, stronger effect = lower value 0.96 | locus YDR392W, strain spt3, stronger effect = lower value 0.995 | locus YDR502C, strain sam2, stronger effect = lower value 0.951 | locus YEL003W, strain gim4, stronger effect = lower value 0.966 | locus YEL037C, strain rad23, stronger effect = lower value 0.983 | locus YEL061C, strain CIN8 (second series), stronger effect = lower value 0.981 | locus YEL061C, strain CIN8, stronger effect = lower value 1 | locus YER016W, strain bim1, stronger effect = lower value 0.953 | locus YER110C, stronger effect = lower value 1.02 | locus YER111C, strain swi4, stronger effect = lower value 0.99 | locus YER155C, strain BEM2 (second series), stronger effect = lower value 1.03 | locus YER155C, strain BEM2, stronger effect = lower value 1.03 | locus YER167W, strain BCK2, stronger effect = lower value 1 | locus YGL078C, strain dbp3, stronger effect = lower value 1.01 | locus YGL086W, strain mad1, stronger effect = lower value 0.942 | locus YGL167C, strain pmr1, stronger effect = lower value 0.997 | locus YGL227W, strain vid30, stronger effect = lower value 0.979 | locus YGL240W, strain doc1, stronger effect = lower value 0.95 | locus YGL248W, strain PDE1, stronger effect = lower value 0.894 | locus YHR079C, strain IRE1 (second series), stronger effect = lower value 1 | locus YHR079C, strain IRE1, stronger effect = lower value 0.93 | locus YHR094C, strain hxt1, stronger effect = lower value 1.02 | locus YHR129C, strain ARP1, stronger effect = lower value 0.994 | locus YHR200W, strain rpn10, stronger effect = lower value 1.02 | locus YIL073C, strain SPO22, stronger effect = lower value 0.961 | locus YIL125W, strain kgd1, stronger effect = lower value 1.01 | locus YIR030C, strain dcg1, stronger effect = lower value 1.01 | locus YJL092W, strain hpr5, stronger effect = lower value 0.972 | locus YJL115W, strain asf1, stronger effect = lower value 0.987 | locus YJL129C, strain trk1, stronger effect = lower value 0.91 | locus YJL134W, strain LCB3, stronger effect = lower value 1.01 | locus YJL154C, strain vps35, stronger effect = lower value 0.99 | locus YJL168C, strain set2, stronger effect = lower value 1.02 | locus YJL187C, strain SWE1 (second series), stronger effect = lower value 0.872
0.882 (active) and 0.899 (inactive): locus YHR030C, strain SLT2, stronger effect = lower value
0.637 (active) and 0.914 (inactive): locus YJL095W, strain BCK1, stronger effect = lower value
